# Laboratory results: article PMC11006913
# Tests used:
# Experiment in all cases: PBM; 200 nM protein, PBS
# Details in all cases: dsDNA, one strand shown
# HOXD13 [1] = target: HOXD13 (Homo sapiens, UniProt P35453 263-343, T313R)
# HOXD13 [2] = target: HOXD13 (Homo sapiens, UniProt P35453 263-343)
# HOXD13 [3] = target: HOXD13 (Homo sapiens, UniProt P35453 263-343, T313A)
# CRX = CRX (Homo sapiens, UniProt O43186 26-111, R41L)
# ALX3 = ALX3 (Homo sapiens, UniProt O95076 139-225, N203S)
# SIX6 = target: T1, SIX6 (Homo sapiens, UniProt O95475 114-200, T165A)
# T1 sequence: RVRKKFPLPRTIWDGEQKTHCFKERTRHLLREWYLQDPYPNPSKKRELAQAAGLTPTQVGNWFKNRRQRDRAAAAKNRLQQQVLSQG
# HOXC9 = HOXC9 (Homo sapiens, UniProt P31274 178-260, R222W)
# NKX2-6 = target: T2, NKX2-6 (Homo sapiens, UniProt A6NCS4 118-204)
# T2 sequence: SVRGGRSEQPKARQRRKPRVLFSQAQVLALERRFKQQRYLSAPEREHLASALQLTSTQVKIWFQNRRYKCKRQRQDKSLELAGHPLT
# HOXD13 (Homo sapiens, UniProt P35453 263-343, T313R), sequence (P35453 263-343 T313R): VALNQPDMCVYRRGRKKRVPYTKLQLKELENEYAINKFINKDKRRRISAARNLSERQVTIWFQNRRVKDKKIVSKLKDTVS
# HOXD13 (Homo sapiens, UniProt P35453 263-343, T313A), sequence (P35453 263-343 T313A): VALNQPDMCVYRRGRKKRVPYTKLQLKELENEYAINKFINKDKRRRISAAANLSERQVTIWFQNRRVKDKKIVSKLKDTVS
# HOXC9, sequence (P31274 178-260 R222W): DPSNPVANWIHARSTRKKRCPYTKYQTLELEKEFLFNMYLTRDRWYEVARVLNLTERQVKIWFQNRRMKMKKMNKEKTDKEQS
# HOXD13 (Homo sapiens, UniProt P35453 263-343), sequence (P35453 263-343): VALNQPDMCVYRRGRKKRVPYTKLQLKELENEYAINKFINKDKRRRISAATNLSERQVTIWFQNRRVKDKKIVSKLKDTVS
# CRX, sequence (O43186 26-111 R41L): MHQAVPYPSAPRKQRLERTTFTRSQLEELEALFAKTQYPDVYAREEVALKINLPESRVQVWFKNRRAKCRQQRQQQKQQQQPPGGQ
# ALX3, sequence (O95076 139-225 N203S): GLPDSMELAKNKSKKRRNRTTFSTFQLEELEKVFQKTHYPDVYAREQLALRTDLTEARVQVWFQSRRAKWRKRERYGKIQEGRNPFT
sequence,measurement,setting,value
CATATAAA,binding signal,HOXD13 [1],"10.9 upbm affinity estimate (log intensity, higher = more binding, comparable within an allelic series)"
same,binding signal,HOXD13 [2],"12.1 upbm affinity estimate (log intensity, higher = more binding, comparable within an allelic series)"
same,binding signal,HOXD13 [3],"11.9 upbm affinity estimate (log intensity, higher = more binding, comparable within an allelic series)"
GTTGTAAA,binding signal,HOXD13 [1],"10.6 upbm affinity estimate (log intensity, higher = more binding, comparable within an allelic series)"
same,binding signal,HOXD13 [2],"11.8 upbm affinity estimate (log intensity, higher = more binding, comparable within an allelic series)"
same,binding signal,HOXD13 [3],"11.7 upbm affinity estimate (log intensity, higher = more binding, comparable within an allelic series)"
CAATAATC,binding signal,HOXD13 [1],"10.2 upbm affinity estimate (log intensity, higher = more binding, comparable within an allelic series)"
same,binding signal,HOXD13 [2],"11.2 upbm affinity estimate (log intensity, higher = more binding, comparable within an allelic series)"
same,binding signal,HOXD13 [3],"11.1 upbm affinity estimate (log intensity, higher = more binding, comparable within an allelic series)"
GTTTATGA,binding signal,HOXD13 [1],"10.9 upbm affinity estimate (log intensity, higher = more binding, comparable within an allelic series)"
same,binding signal,HOXD13 [2],"12 upbm affinity estimate (log intensity, higher = more binding, comparable within an allelic series)"
same,binding signal,HOXD13 [3],"11.8 upbm affinity estimate (log intensity, higher = more binding, comparable within an allelic series)"
GGCCCACC,binding signal,HOXD13 [1],"9.47 upbm affinity estimate (log intensity, higher = more binding, comparable within an allelic series)"
same,binding signal,HOXD13 [2],"9.38 upbm affinity estimate (log intensity, higher = more binding, comparable within an allelic series)"
same,binding signal,HOXD13 [3],"9.5 upbm affinity estimate (log intensity, higher = more binding, comparable within an allelic series)"
ATATAAAC,binding signal,HOXD13 [1],"10.8 upbm affinity estimate (log intensity, higher = more binding, comparable within an allelic series)"
same,binding signal,HOXD13 [2],"11.8 upbm affinity estimate (log intensity, higher = more binding, comparable within an allelic series)"
same,binding signal,HOXD13 [3],"11.5 upbm affinity estimate (log intensity, higher = more binding, comparable within an allelic series)"
ATTACGAG,binding signal,HOXD13 [1],"10.5 upbm affinity estimate (log intensity, higher = more binding, comparable within an allelic series)"
same,binding signal,HOXD13 [2],"11.7 upbm affinity estimate (log intensity, higher = more binding, comparable within an allelic series)"
same,binding signal,HOXD13 [3],"11.4 upbm affinity estimate (log intensity, higher = more binding, comparable within an allelic series)"
AGGGGGGA,binding signal,HOXD13 [1],"9.23 upbm affinity estimate (log intensity, higher = more binding, comparable within an allelic series)"
same,binding signal,HOXD13 [2],"9.47 upbm affinity estimate (log intensity, higher = more binding, comparable within an allelic series)"
same,binding signal,HOXD13 [3],"9.55 upbm affinity estimate (log intensity, higher = more binding, comparable within an allelic series)"
CCGGCCCA,binding signal,HOXD13 [1],"9.49 upbm affinity estimate (log intensity, higher = more binding, comparable within an allelic series)"
same,binding signal,HOXD13 [2],"9.55 upbm affinity estimate (log intensity, higher = more binding, comparable within an allelic series)"
same,binding signal,HOXD13 [3],"9.54 upbm affinity estimate (log intensity, higher = more binding, comparable within an allelic series)"
GTTATTAA,binding signal,HOXD13 [1],"10.7 upbm affinity estimate (log intensity, higher = more binding, comparable within an allelic series)"
same,binding signal,CRX,"10.4 upbm affinity estimate (log intensity, higher = more binding, comparable within an allelic series)"
same,binding signal,ALX3,"8.66 upbm affinity estimate (log intensity, higher = more binding, comparable within an allelic series)"
CTTGACAC,binding signal,SIX6,"10.3 upbm affinity estimate (log intensity, higher = more binding, comparable within an allelic series)"
CATCGGGG,binding signal,HOXD13 [1],"9.56 upbm affinity estimate (log intensity, higher = more binding, comparable within an allelic series)"
same,binding signal,HOXD13 [2],"9.66 upbm affinity estimate (log intensity, higher = more binding, comparable within an allelic series)"
same,binding signal,HOXD13 [3],"9.72 upbm affinity estimate (log intensity, higher = more binding, comparable within an allelic series)"
ATTGACAC,binding signal,SIX6,"10.5 upbm affinity estimate (log intensity, higher = more binding, comparable within an allelic series)"
CGACACCG,binding signal,SIX6,"10.2 upbm affinity estimate (log intensity, higher = more binding, comparable within an allelic series)"
CGCCGCCC,binding signal,HOXD13 [1],"9.48 upbm affinity estimate (log intensity, higher = more binding, comparable within an allelic series)"
same,binding signal,HOXD13 [2],"9.53 upbm affinity estimate (log intensity, higher = more binding, comparable within an allelic series)"
same,binding signal,HOXD13 [3],"9.6 upbm affinity estimate (log intensity, higher = more binding, comparable within an allelic series)"
ATATAAAT,binding signal,HOXD13 [1],"10.8 upbm affinity estimate (log intensity, higher = more binding, comparable within an allelic series)"
same,binding signal,HOXD13 [3],"11.6 upbm affinity estimate (log intensity, higher = more binding, comparable within an allelic series)"
same,binding signal,HOXC9,"11 upbm affinity estimate (log intensity, higher = more binding, comparable within an allelic series)"
GGTGTAAA,binding signal,SIX6,"10.4 upbm affinity estimate (log intensity, higher = more binding, comparable within an allelic series)"
TAGTGTCA,binding signal,SIX6,"10.4 upbm affinity estimate (log intensity, higher = more binding, comparable within an allelic series)"
TCTATAAA,binding signal,HOXD13 [1],"11 upbm affinity estimate (log intensity, higher = more binding, comparable within an allelic series)"
same,binding signal,HOXD13 [2],"12.2 upbm affinity estimate (log intensity, higher = more binding, comparable within an allelic series)"
same,binding signal,HOXD13 [3],"11.9 upbm affinity estimate (log intensity, higher = more binding, comparable within an allelic series)"
same,binding signal,HOXC9,"11 upbm affinity estimate (log intensity, higher = more binding, comparable within an allelic series)"
GGTGTCGA,binding signal,SIX6,"10.5 upbm affinity estimate (log intensity, higher = more binding, comparable within an allelic series)"
CAATTCAA,binding signal,NKX2-6,"11.8 upbm affinity estimate (log intensity, higher = more binding, comparable within an allelic series)"
GATTATGA,binding signal,NKX2-6,"11.2 upbm affinity estimate (log intensity, higher = more binding, comparable within an allelic series)"
GTGTCAAA,binding signal,SIX6,"10.3 upbm affinity estimate (log intensity, higher = more binding, comparable within an allelic series)"
GTGTCATA,binding signal,SIX6,"10.8 upbm affinity estimate (log intensity, higher = more binding, comparable within an allelic series)"
CGTAATAA,binding signal,NKX2-6,"11 upbm affinity estimate (log intensity, higher = more binding, comparable within an allelic series)"
GGTGTAGA,binding signal,SIX6,"10.3 upbm affinity estimate (log intensity, higher = more binding, comparable within an allelic series)"
GAGTGTCA,binding signal,SIX6,"10.3 upbm affinity estimate (log intensity, higher = more binding, comparable within an allelic series)"
GGGTGTAA,binding signal,SIX6,"10.4 upbm affinity estimate (log intensity, higher = more binding, comparable within an allelic series)"
GTGTCACA,binding signal,SIX6,"10.7 upbm affinity estimate (log intensity, higher = more binding, comparable within an allelic series)"
CCGCGCTC,binding signal,HOXD13 [1],"9.52 upbm affinity estimate (log intensity, higher = more binding, comparable within an allelic series)"
same,binding signal,HOXD13 [2],"9.5 upbm affinity estimate (log intensity, higher = more binding, comparable within an allelic series)"
same,binding signal,HOXD13 [3],"9.47 upbm affinity estimate (log intensity, higher = more binding, comparable within an allelic series)"
ATTTTATA,binding signal,HOXD13 [1],"10.9 upbm affinity estimate (log intensity, higher = more binding, comparable within an allelic series)"
same,binding signal,HOXD13 [2],"11.8 upbm affinity estimate (log intensity, higher = more binding, comparable within an allelic series)"
same,binding signal,HOXD13 [3],"11.9 upbm affinity estimate (log intensity, higher = more binding, comparable within an allelic series)"
same,binding signal,HOXC9,"11.1 upbm affinity estimate (log intensity, higher = more binding, comparable within an allelic series)"
CGGGTGTC,binding signal,SIX6,"10.4 upbm affinity estimate (log intensity, higher = more binding, comparable within an allelic series)"
AGTGTCAC,binding signal,SIX6,"10.4 upbm affinity estimate (log intensity, higher = more binding, comparable within an allelic series)"
GACACCGA,binding signal,SIX6,"10.4 upbm affinity estimate (log intensity, higher = more binding, comparable within an allelic series)"
CTAAGTTA,binding signal,NKX2-6,"11.2 upbm affinity estimate (log intensity, higher = more binding, comparable within an allelic series)"
AGTGTCAA,binding signal,SIX6,"10.3 upbm affinity estimate (log intensity, higher = more binding, comparable within an allelic series)"
ACTGACAC,binding signal,SIX6,"10.4 upbm affinity estimate (log intensity, higher = more binding, comparable within an allelic series)"
